Bioassay records: PubChem, Broad Institute
PGC1a acetyl inh: modulators of PGC1a acetylation | U2OS PGC1a acetylation, AlphaScreen anti-acetyl-lysine; with virally co-expressed GCN5 acetyltransferase | inhibition, % at 15.6 µM | actives 0.17% (n = 350,000) | AID 651687;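 active means every replicate shows inhibition of at least 40%; inconclusive means mean inhibition at least 40% but some replicate below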
Env fusion inh: blocks HIV Env-driven cell-cell fusion | inhibition, % at 12.3 µM | actives 1.1% (n = 360,000) | HeLa-JRFL Env/CEM21 cell fusion, luciferase;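 active means mean replicate inhibition score of at least 50 and every replicate individually at or above 50; inconclusive means only one of the two criteria met; inactive means mean below 50 and not all replicates reaching 50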
AF4-AF9 inh: blocks AF4 peptide binding to human AF9; P42568; AlphaScreen, biotin-AF4 peptide binding to FLAG-AF9; inhibition, % at 10 µM; AID 651704; actives 0.47% (n = 350,000);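 active means every replicate reaching a set inhibition limit, whatever the replicate mean, cut at about 25% in these data; inconclusive means mean inhibition reaches that limit but some replicates miss it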
NSD2 HMT inh: NSD2 (human) methyltransferase inhibition; actives 0.54% (n = 310,000); O96028; inhibition, % at 12.5 µM; NSD2 peptide methylation, AlphaScreen, 120 min; in the data active means inhibition above about 50%
Target sequence (O96028 whole entry, looked up): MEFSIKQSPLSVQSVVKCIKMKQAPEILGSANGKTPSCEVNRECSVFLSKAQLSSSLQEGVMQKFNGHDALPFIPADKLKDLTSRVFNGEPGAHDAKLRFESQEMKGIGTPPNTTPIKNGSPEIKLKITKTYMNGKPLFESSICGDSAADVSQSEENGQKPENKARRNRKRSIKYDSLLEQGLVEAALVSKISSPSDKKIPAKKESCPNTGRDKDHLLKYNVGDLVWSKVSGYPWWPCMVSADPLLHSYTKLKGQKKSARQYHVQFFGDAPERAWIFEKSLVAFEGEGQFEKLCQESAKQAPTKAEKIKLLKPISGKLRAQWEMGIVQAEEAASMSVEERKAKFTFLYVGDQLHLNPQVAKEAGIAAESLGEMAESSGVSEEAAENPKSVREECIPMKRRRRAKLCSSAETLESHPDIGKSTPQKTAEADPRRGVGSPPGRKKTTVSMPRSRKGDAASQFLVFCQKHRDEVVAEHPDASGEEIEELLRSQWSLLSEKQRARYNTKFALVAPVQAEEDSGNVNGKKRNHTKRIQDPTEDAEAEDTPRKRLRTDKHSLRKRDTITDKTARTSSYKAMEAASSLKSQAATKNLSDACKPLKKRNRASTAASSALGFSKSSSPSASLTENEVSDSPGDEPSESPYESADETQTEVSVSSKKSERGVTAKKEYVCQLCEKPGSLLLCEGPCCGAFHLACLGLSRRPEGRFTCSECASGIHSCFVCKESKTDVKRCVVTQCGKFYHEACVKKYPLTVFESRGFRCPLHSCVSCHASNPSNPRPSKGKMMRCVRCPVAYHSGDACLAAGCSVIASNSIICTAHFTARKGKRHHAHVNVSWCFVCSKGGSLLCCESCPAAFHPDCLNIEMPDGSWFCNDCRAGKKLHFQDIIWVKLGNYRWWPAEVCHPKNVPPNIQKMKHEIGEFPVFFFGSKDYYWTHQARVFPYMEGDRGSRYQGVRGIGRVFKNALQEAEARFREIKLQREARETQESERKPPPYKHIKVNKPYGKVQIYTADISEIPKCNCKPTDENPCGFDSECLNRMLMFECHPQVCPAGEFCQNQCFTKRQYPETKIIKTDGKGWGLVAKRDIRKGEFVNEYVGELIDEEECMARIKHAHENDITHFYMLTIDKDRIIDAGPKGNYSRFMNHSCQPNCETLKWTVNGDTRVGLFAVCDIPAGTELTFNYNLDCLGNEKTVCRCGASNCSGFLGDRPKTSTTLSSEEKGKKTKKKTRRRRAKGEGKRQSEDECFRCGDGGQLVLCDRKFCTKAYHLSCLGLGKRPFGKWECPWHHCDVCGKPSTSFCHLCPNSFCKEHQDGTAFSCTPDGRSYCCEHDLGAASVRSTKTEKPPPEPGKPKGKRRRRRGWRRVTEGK
INS-1E GSIS act: primary screen for activators of insulin secretion dependent on glucose, INS-1E cells, GLuc reporter luminescence; INS-1E GLuc reporter insulin secretion, 2-3 h; activation, % at 16.6 µM; actives 0.61% (n = 370,000);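 active means lowest replicate activation of at least 40%, so every replicate reaches that level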
Hits are given with their value; . = inactive; ? = inconclusive; / = not tested or not shown; [ ] = dose if it differs, or a comment. The list is not random: actives were taken first. Their share in the collection is about 2.1%.

SMILES	PGC1a acetyl inh	Env fusion inh	AF4-AF9 inh	NSD2 HMT inh	INS-1E GSIS act
COc1ccc(-c2nc(CCl)cs2)cc1	.	.	.	.	/
Cc1ccc(-c2cc(C(=O)N3CCCC3)no2)cc1	.	.	/	.	/
CNc1nc(Nc2ccccc2)nc(OCC(F)(F)F)n1	/	.	.	.	76.3
COc1ccc(NC(=O)CN(C)C(=O)c2c(C)nn(-c3ccccc3)c2Cl)cc1	.	.	.	.	.
COc1ccc(C2=NS(=O)(=O)N(C)C(C(=O)N3CCCCC3C)=C2)cc1 (centres undefined)	/	60	.	/	.
CC(=O)N(C(C)=O)N1C(=O)c2cccc3c(N4CCOCC4)ccc(c23)C1=O	/	.	.	.	.
C=C1C(=O)O[C@H]2C[C@H]1[C@@H](OC(C)=O)C/C(C)=C/CC/C(C)=C\CC[C@]2(C)O	.	81	.	/	/
CCOc1ncccc1C(=O)OCC(=O)NCCc1ccc(S(N)(=O)=O)cc1	/	.	.	.	40.2
C[C@@H]1CN([C@@H](C)CO)C(=O)Cc2cc(NS(=O)(=O)c3ccccc3)ccc2O[C@@H]1CN(C)Cc1ccc(Cl)c(Cl)c1	.	.	.	/	.
Cc1ccc(N2C(=O)CN(Cc3ccccc3)C2=S)cc1C	.	.	.	.	.
CCOc1cccc(/C(O)=C2/C(=O)C(=O)N(CCOC)C2c2ccco2)c1 (centres undefined)	.	.	/	.	/
O=c1[nH]nc(-c2ccc(NCCCO)c([N+](=O)[O-])c2)c2ccccc12	59.3	.	.	.	.
CN=C1c2ccccc2CN1c1cccc(C(=O)OC)c1	.	/	/	.	88.6
C[C@@H]1CCCCO[C@@H](CN(C)CC2CCCCC2)[C@@H](C)CN([C@H](C)CO)C(=O)c2cc(NC(=O)Nc3ccc4c(c3)OCO4)ccc2O1	.	.	.	/	.
C[C@H]1CN([C@@H](C)CO)C(=O)c2ccccc2-c2ccccc2CO[C@@H]1CN(C)Cc1ccc(Cl)c(Cl)c1	.	/	.	/	42.5
N#CC1=C(N)OC2=C(CCc3ccccc32)C1c1ccccc1 (centres undefined)	/	.	/	.	.
C[C@H]1CN([C@@H](C)CO)C(=O)Cc2cc(NS(=O)(=O)c3ccccc3)ccc2O[C@@H]1CN(C)Cc1ccc(Cl)c(Cl)c1	.	58[16.7 µM]	.	/	.
C[C@@H]1CN([C@@H](C)CO)C(=O)Cc2cc(NC(=O)CCCN(C)C)ccc2O[C@H]1CN(C)Cc1ccc(C(=O)Nc2ccccc2N)cc1	.	/	31	/	.
COc1ccc(S(=O)(=O)Nc2ccc3c(c2)CC(=O)N([C@H](C)CO)C[C@H](C)[C@H](CN(C)S(=O)(=O)c2cccs2)O3)cc1	.	62[16.7 µM]	.	/	.
COc1ccc(CCN2CC(=O)NC(=O)C2)cc1OC	/	.	.	.	54.5
COc1ccc(Cl)cc1NC(=O)CN(C1CCCCC1)S(C)(=O)=O	.	125	/	/	/
COc1ccc(-c2cc(C#N)nc(N3CCNCC3)n2)cc1	.	.	/	/	/
CCCn1c(=O)c2ccccc2n2c(SCCNCCO)nnc12	.	.	27	.	.
CCN(CC)S(=O)(=O)c1ccc(C(=O)N(c2ccccc2)C2C=CS(=O)(=O)C2)cc1 (centres undefined)	46	.	.	.	/
COc1ccc(C2NC(=S)NC3=C2CCCC3=C2SCCS2)cc1 (centres undefined)	45.3	.	.	.	.
SMILES	PGC1a acetyl inh	Env fusion inh	AF4-AF9 inh	NSD2 HMT inh	INS-1E GSIS act
CCOC(=O)c1[nH]c2cc(OC)c(OC)cc2c1NC(=O)c1ccc2c(c1)OCO2	.	.	/	.	69.0
CCOc1ccccc1NC(=O)Cn1cnc2c(cnn2-c2ccc(C)c(C)c2)c1=O	.	/	/	.	.
CC(C)C[C@@]12C(=O)N(c3ccc(Br)cc3)C(=O)N1[C@H](c1ccc(Br)cc1)[C@@H]1C(=O)N(C(C)(C)C)C(=O)[C@@H]12	.	79.8	.	/	.
COc1cccc(Nc2nc(C(N)CO)cs2)n1 (centres undefined)	.	.	.	.	41
C[C@@H]1CCCCO[C@H](CN(C)Cc2ccc3c(c2)OCO3)[C@@H](C)CN([C@H](C)CO)C(=O)c2cc(NC(=O)c3ccncc3)ccc2O1	.	.	/	/	.
CCNC(=S)NNC(=O)c1cc(-c2ccc(OC)cc2)nc2ccccc12	.	.	/	.	.
CC1(Cc2ccc(Cl)c(Cl)c2)C(=O)Nc2ccc(S(=O)(=O)NC3CCCCC3)cc21 (centres undefined)	/	57	.	.	.
COC(=O)c1ccc(NS(=O)(=O)N(C)C)cc1	/	.	/	.	/
CCc1nc(N2CCCC(C)C2)c2oc3ccccc3c2n1 (centres undefined)	.	.	/	.	/
CCOC(=O)c1ccccc1NS(=O)(=O)c1ccc(OCC)cc1	.	63	/	.	.
N#Cc1ccc(S(=O)(=O)N2CCCN(c3nc4ccc(Cl)cc4s3)CC2)cc1	/	55	.	.	.
Cc1cc(C)cc(N2CC(O)Cn3c2nc2c3c(=O)[nH]c(=O)n2C)c1 (centres undefined)	.	.	.	.	.
